For nine compounds, growth results are on record in PubChem BioAssay (NCI).

Assay in all cases: NCI-60 one-dose screen, 48 h (100 = growth as untreated, 0 = no growth, -100 = all killed)
Test [1] deals with HCT-15 colon. To be noted: 10 µM unless noted.
In test [2] the test system is SNB-19 CNS. To be noted: 10 µM unless noted.
Test [3] concerns U251 CNS. The following applies: 10 µM unless noted.
Test [4] has as its system PC-3 prostate. To be noted: 10 µM unless noted.
The test system of test [5] is SK-MEL-5 melanoma. To be noted: 10 µM unless noted.
In test [6] the test system is UACC-62 melanoma. To be noted: 10 µM unless noted.
Test [7] concerns LOX IMVI melanoma. To be noted: 10 µM unless noted.
The test system of test [8] is SK-MEL-28 melanoma. To be noted: 10 µM unless noted.
The subject of test [9] is SK-MEL-2 melanoma. To be noted: 10 µM unless noted.
Test [10] has as its system EKVX NSCLC. The following applies: 10 µM unless noted.
Test [11] relates to SN12C renal. To be noted: 10 µM unless noted.
Test [12] has as its system UO-31 renal. The following applies: 10 µM unless noted.
The subject of test [13] is TK-10 renal. The following applies: 10 µM unless noted.
The test system of test [14] is ACHN renal. To be noted: 10 µM unless noted.
For test [15], the system named is CAKI-1 renal. The following applies: 10 µM unless noted.
Test [16] relates to A498 renal. To be noted: 10 µM unless noted.
Test [17] concerns CCRF-CEM leukemia. To be noted: 10 µM unless noted.
Test [18] concerns MOLT-4 leukemia. The following applies: 10 µM unless noted.
Test [19] concerns SNB-75 CNS. To be noted: 10 µM.

SMILES strings stand for the structures. About 83,000 compounds went through this panel and 20% of them were active in at least one assay; those are over-represented in the sample as a whole.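 Cell lines were cultured in 96-well plates, exposed to a single compound concentration, and assessed for percent growth 48 hours later.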 Unmarked numbers belong to inactive results. Activity calls are given as the source filed them. The calls were made as follows: active = growth percent below 10; inactive = the rest.

In the case of `C=C(C)[C@@H]1C[C@@H]2Cc3cc(Cl)ccc3N1O2`, the growth in test [1] was 97.9%; in test [2], 105%; in test [3], 94.5%; in [4], 96.5%; in test [5] it was 95.8%; in [6], 94.9%. Further, the growth in test [7] is 99.3%; in test [8] it was 108%; in [9] it was 130%; in test [10], 84.7%; in [11], 102%; in [12] it was 100%. In addition, the growth was 129% in test [13]; 99% in [14]; 95.9% in test [15]; 96.3% in [16]; -70.8% (active) in test [17].

With `O=C1CS/C(=N\Nc2cc(=O)[nH]c3ccccc23)N1c1ccccc1`, the growth in test [1] is 94.5%; in test [2] it was 90.7%; in [3], 95%; in test [4] it was 80.9%; in test [5], 96.2%; in [6] it was 85.5%. Further, the growth is 88.2% in test [7]; 111% in test [8]; 100% in test [9]; 87.3% in [10]; 94.1% in [11]; 69.7% in [12]. Besides, the growth in test [13] is 111%; in test [14], 93.6%; in [15] it was 81.3%; in [16], 81.7%; in test [17] it was 86.2%; in [18], 98.8%.

Regarding `C=C[C@@H]1C[C@@H]2Cc3cc(F)ccc3N1O2`, the growth in test [1] was 104%; in [2], 109%; in [3], 99.3%; in test [4] it was 102%; in test [5] it was 108%; in [6], 100%. The growth in test [7] is 104%; in [8] it was 115%; in [9], 117%; in test [10] it was 110%; in [11] it was 102%; in [12], 129%. The growth is 107% in test [13]; 106% in [14]; 92.5% in [15]; 97.8% in test [16]; -57.7% (active) in [17].

Regarding `C=C(C)[C@@H]1C[C@@H]2Cc3cc(F)ccc3N1O2`, the growth in [1] is 92.9%; in test [19], 95.9%; in [2], 105%; in test [3], 89.5%; in test [4] it was 95%; in test [5], 95.3%. In addition, the growth is 95% in [6]; 107% in test [8]; 98.1% in test [9]; 85.9% in [10]; 98.6% in test [11]; 77.4% in [12]. The growth in test [13] is 97%; in test [14] it was 95.4%; in test [15] it was 98%; in [16], 95.2%; in test [17] it was -47.4% (active).

As to `COc1cc2c(cc1O)CCN1C[C@@H](CC(C)C)[C@@H](O)C[C@@H]21`, the growth in test [1] was 106%; in test [19] it was 107%; in [2], 102%; in test [3], 92.1%; in [5], 107%; in test [6], 93.1%. In addition, the growth in [7] was 97.8%; in test [8], 106%; in [9], 98.1%; in test [10] it was 95.3%; in test [11] it was 94.3%; in test [12], 88.4%. Moreover, the growth is 97% in test [13]; 103% in [14]; 91.4% in [15]; 107% in test [17]; 95.4% in test [18].

On to `C=C(C)[C@@H]1C[C@@H]2Cc3ccc(Cl)c(C)c3N1O2`, for which the growth in test [1] is 93%; in test [19], 93%; in test [2] it was 103%; in test [3], 92.6%; in test [5] it was 89.1%; in [6], 93.4%. For the same compound, the growth was 98.8% in test [7]; 107% in test [8]; 96.4% in test [9]; 86.2% in test [10]; 97.3% in test [11]; 99.3% in test [12]. The growth in [13] is 53.8%; in [14], 96.8%; in [15], 89.8%; in test [16] it was 83.2%; in test [17], -68.9% (active); in test [18] it was -2.28% (active).

With `Cc1ccc(S(=O)(=O)C2=C3C(=C(c4ccccc4)c4ccccc43)CN(S(=O)(=O)c3ccc(C)cc3)C2)cc1`, the growth is 39% in test [1]; 56.1% in test [19]; 82.1% in test [2]; 38.4% in [3]; 30.1% in test [4]; 81.9% in [5]. Further, the growth in test [6] is 36.9%; in test [8] it was 88%; in test [9] it was 36.8%; in test [10] it was 77.9%; in test [11], 55.3%; in [12] it was 32.3%. Further, the growth was 43.3% in test [14], 87.5% in test [16], -7.65% (active) in test [17] and -6.7% (active) in [18].

Take `COc1cc(C2CC(c3ccc4c(c3)OCO4)=NN2C=O)cc(OC)c1OC` (stereo not drawn): the growth was 33.5% in test [1]; -13.5% (active) in test [19]; 42.8% in test [2]; 32% in test [3]; 17.2% in test [5]; 40.9% in test [6]. The growth was 34.5% in test [7]; 50.6% in test [8]; 31.3% in [9]; 37.9% in test [10]; 46.3% in test [11]; 53.2% in test [13]. In addition, the growth in test [15] is 6.42% (active); in test [16], 31.2%; in test [17] it was 24.5%; in test [18] it was 45%.

As for `COc1ccc2c(c1)NC1=C(C(=O)OC1)C2c1cc(OC)c2c(c1)OCO2` (stereo not drawn), the growth in test [1] is 16.5%; in test [19], 53.6%; in test [2], 37.3%; in test [3] it was 21.1%; in test [4], 24.3%; in test [5], -55.1% (active). For the same compound, the growth was 50.8% in test [6]; 19% in test [7]; 54.6% in test [9]; 52.2% in test [10]; 26.4% in test [11]; 57.5% in test [12]. Besides, the growth in test [13] is 58.3%; in test [15], 43.4%; in test [16], 18.5%; in test [17], 10.1%; in test [18], 11.6%.
